Assay results published in publication PMC4336329 (PLoS ONE, 2015).
The campaign covered roughly 310,000 compounds. About 14,000 (4.5%) showed an effect of 50% or more. The effect is printed as a negative number. Only a selection was taken, and strong results are over-represented in it overall.

These molecules were tested against human ether-à-go-go-related gene (hERG) potassium channel (human, UniProt Q12809) (assay: primary screen, population patch clamp on CHO cells stably expressing hERG; higher = less effect of the substance).
Sequence of human ether-à-go-go-related gene (hERG) potassium channel (Q12809 whole entry, looked up): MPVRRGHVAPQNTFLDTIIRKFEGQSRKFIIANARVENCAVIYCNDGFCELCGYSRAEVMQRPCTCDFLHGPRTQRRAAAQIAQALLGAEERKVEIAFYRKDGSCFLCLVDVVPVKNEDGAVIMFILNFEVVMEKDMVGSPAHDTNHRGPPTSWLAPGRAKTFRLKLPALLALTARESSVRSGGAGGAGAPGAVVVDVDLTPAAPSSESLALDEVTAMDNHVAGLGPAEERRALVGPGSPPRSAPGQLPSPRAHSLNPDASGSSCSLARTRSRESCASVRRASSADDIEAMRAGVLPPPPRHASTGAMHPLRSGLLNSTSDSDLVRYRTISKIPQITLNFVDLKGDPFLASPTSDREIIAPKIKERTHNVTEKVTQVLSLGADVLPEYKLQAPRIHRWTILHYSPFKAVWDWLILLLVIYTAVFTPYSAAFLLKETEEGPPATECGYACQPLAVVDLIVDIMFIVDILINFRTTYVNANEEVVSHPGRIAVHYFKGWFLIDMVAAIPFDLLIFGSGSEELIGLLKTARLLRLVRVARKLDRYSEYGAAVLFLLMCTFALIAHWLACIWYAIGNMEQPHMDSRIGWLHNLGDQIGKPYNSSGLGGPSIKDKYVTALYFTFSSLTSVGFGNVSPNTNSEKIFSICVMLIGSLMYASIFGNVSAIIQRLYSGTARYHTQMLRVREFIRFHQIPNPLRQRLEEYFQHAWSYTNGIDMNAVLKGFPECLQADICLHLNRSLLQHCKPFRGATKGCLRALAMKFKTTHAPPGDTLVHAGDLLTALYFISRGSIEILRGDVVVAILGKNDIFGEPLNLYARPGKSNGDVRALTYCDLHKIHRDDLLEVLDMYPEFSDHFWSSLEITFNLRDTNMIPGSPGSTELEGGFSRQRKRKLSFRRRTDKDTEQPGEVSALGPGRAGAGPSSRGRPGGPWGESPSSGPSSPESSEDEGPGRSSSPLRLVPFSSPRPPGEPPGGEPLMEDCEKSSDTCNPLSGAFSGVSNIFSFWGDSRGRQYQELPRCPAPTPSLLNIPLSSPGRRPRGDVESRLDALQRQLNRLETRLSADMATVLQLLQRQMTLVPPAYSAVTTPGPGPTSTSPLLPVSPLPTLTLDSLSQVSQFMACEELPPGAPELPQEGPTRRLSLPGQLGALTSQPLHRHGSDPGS
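Further: peak tail current of the secondary pulse compared with the same well before compound.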

SMILES | hERG current change (%, negative = inhibition) at 10uM
CCOC(=O)N1CCC(N2Cc3cccc(C(=O)N4CCN(c5cccc(C)c5C)CC4)c3C2=O)CC1 | -36.7%
CC12CCC(C(=O)Nc3ccccc3)(C/C1=N\O)C2(C)C (stereo not drawn) | 10.9%
CCN(CC)S(=O)(=O)c1ccc(N2CCN(C)CC2)c(NC(=O)COc2ccc(F)cc2Cl)c1 | -59%
Cc1cc(NC(=O)c2sc(Nc3ccc(F)cc3)nc2N)no1 | 20%
CCN(CC)S(=O)(=O)c1ccc(Cl)c(NC(=O)COc2ccc3c(C)cc(=O)oc3c2)c1 | 7.69%
CCOc1cccc2cc(C(=O)N3CCc4ccccc43)c(=O)oc12 | -2.43%
Cc1csc(=O)n1CC(=O)OC(C)C(=O)Nc1ccc(F)c(F)c1F (stereo not drawn) | -4.29%
CCc1ccc(C(C)NC(=O)/C(C#N)=C\c2cn[nH]c2-c2ccccc2)cc1 (stereo not drawn) | -1.91%
CCOC(=O)CNC(=O)CSc1nnc(-c2ccc(OC)cc2)n1CC | 10.5%
CC(=O)N/N=C(\C)c1ccc2c(c1)OCCO2 | 11%
Cc1ccc(CN2CCSCC2)cc1 | 17.4%
O=C(O)CC(c1ccc(Cl)cc1)N1C(=O)CCC1=O (stereo not drawn) | -7.96%
COc1cc(Br)c(CN2CCCN(C)CC2)cc1OC | -0.597%
c1ccc2c(CSCCc3ccncc3)cccc2c1 | -17.6%
CCN(c1cccc(C)c1)C(C(=O)Nc1ccc(OC)cc1)c1cc2c(cc1[N+](=O)[O-])OCO2 (stereo not drawn) | 21.1%
NC(=S)N/N=C/c1cn(-c2ccccc2)nc1-c1cccnc1 | 11.8%
O=C(CSc1nnc(-c2ccc(Cl)cc2)n1Cc1ccco1)NCc1ccc2c(c1)OCO2 | -75.3%
CSc1ccc(C(=O)C2CCCN(Cc3cccnc3)C2)cc1 (stereo not drawn) | -53%
O=C(CCCn1c(=O)c2sccc2n(Cc2ccc(F)cc2)c1=O)NCc1ccco1 | -30.2%
CCN(CC)CCOC(=O)c1ccc(Cl)cc1Cl.Cl | -55.4%
CCOC(=O)c1cnc2ccc(OCC)cc2c1N(C)Cc1ccccc1 | -11.9%

SMILES | hERG current change (%, negative = inhibition) at 10uM
CCCCCCC[n+]1ccc(-c2cc[n+](CCCCCCC)cc2)cc1.[I-] | 9.12%
CCC(=O)N1CCN(c2ccc(NC(=S)NC(=O)c3cccc([N+](=O)[O-])c3)cc2)CC1 | 2.13%
C=CCn1c(Cc2ccccc2)n[nH]c1=S | 11.7%
Cc1cc(-c2nnc(CCC(=O)NCc3ccc(F)c(F)c3)o2)no1 | 2.95%
O=S(=O)(Nc1cccc(F)c1)c1cccc2nsnc12 | 3.21%
COc1ccc(C(=O)NNC(=O)CNC(=O)C2CCCCC2)cc1 | 14%
CCC(C)NC(=O)CSc1nc2ccsc2c(=O)n1-c1ccc(OC)cc1 (stereo not drawn) | -3.72%
CN(C(=O)CC1C(=O)NCCN1Cc1c(F)cccc1Cl)C1CCOCC1 (stereo not drawn) | 17.9%
COc1ccc(CNCC(=O)Nc2cc(C)nn2-c2nc(C)cc(C)n2)cc1OC | -56.8%
COCCNC(=O)c1cc(-c2ccccc2)n(Cc2cc(C)no2)n1 | 0.26%
Cc1ccc(C)c(N2CCN(C(=O)COc3cc(=O)n(C)c4ccccc34)CC2)c1 | -32.3%
COCCn1c(=NC(=O)c2nc3ccccc3s2)sc2cc(S(C)(=O)=O)ccc21 | -21%
CC(C(=O)NC(N)=O)N1C(=O)NC(c2ccccc2)(c2ccccc2)C1=O (stereo not drawn) | -14.9%
O=C(Nc1ccc(N2CCN(C(=O)c3ccccc3)CC2)c(Cl)c1)c1ccco1 | -29.5%
CCCCCNC(=O)c1cccc(S(=O)(=O)N2CC3(C)CC2CC(C)(C)C3)c1 (stereo not drawn) | -1.24%
[N-]=C=C1C(=S)NC(=O)[C@H]([n+]2ccccc2)[C@H]1c1ccc(Cl)cc1 | 15.9%
COc1cccc(C(=O)NCCSCc2ccccc2Cl)c1 | -53.2%
Cc1nc(N2CCN(c3ccccn3)CC2)c2c(C)c(C(=O)Nc3ccc(Cl)cc3)sc2n1 | -7.01%
Cc1ccc(-c2cc(C(=O)NCCCN3CCOCC3)c3ccccc3n2)cc1C | 0.698%
COc1cc(-c2nc3ccccn3c2/N=C/c2cccc(F)c2)ccc1O | 4.38%
Brc1ccc2nc(-c3cccs3)c(NCC3CCCO3)n2c1 (stereo not drawn) | -52.6%

SMILES | hERG current change (%, negative = inhibition) at 10uM
N#Cc1ccc(C2=CC(=O)C[C@H](c3ccc(F)cc3)C2)cc1 | -72.1%
Cc1cc(NC(=O)CCCn2cnc([N+](=O)[O-])n2)no1 | 1.48%
COc1ccc(C(C(=O)NC2CCCCC2)N(C(=O)c2ccco2)c2ccccc2C(C)=O)cc1OC (stereo not drawn) | 9.15%
S=C(NCCN1CCCCC1)Nc1ccc(Br)cc1 | -69.1%
COC(=O)c1ccc(C2NC(=O)c3c(sc(C)c3C)N2)cc1 (stereo not drawn) | 10.7%
Cc1ccc(CN2CC(C(=O)NCCC3=CCCCC3)CC2=O)cc1 (stereo not drawn) | -19.6%
COc1ccc(CN2CCCC(C(=O)c3ccc(Cl)cc3)C2)c(OC)c1 (stereo not drawn) | -75.2%
CCCNC(=O)c1cn(CC)c2cc(N3CCN(C(=O)c4ccco4)CC3)c(F)cc2c1=O | -67%
Cc1cc(C)cc(OCC(=O)O/N=C(\N)c2ccccc2Cl)c1 | -13.6%
COc1ccc(CCNC(=O)NCCc2c[nH]c3ccccc23)cc1OC | -3.31%
CCCCN=Cc1c(C)[nH]n(-c2ccccc2)c1=S | -4.64%
CC1CC1C(=O)OCC(=O)NNC(=O)c1ccc([N+](=O)[O-])cc1 (stereo not drawn) | -2.32%
O=C(Oc1ccc(/C=N/Nc2ccccc2)cc1)c1ccccc1 | 15.4%
CCN(C(=O)CN1C(=O)NC(c2ccccc2)(c2ccc(C)c(C)c2)C1=O)C1CCCCC1 (stereo not drawn) | -33.3%
CC1CCCN(CCCNC(=O)c2ccc(CS(=O)(=O)c3c(Cl)cccc3Cl)o2)C1 (stereo not drawn) | -44.8%
CCCCN(CCCC)C(=O)CN(C)S(=O)(=O)c1ccc2c(c1)n(C)c(=O)c(=O)n2C | -37%
Cc1sc(NC(=O)C2=COCCO2)nc1-c1ccc(Cl)cc1 | 13%
Cc1cc2nc(-c3cccnc3SCC(=O)NCc3ccco3)[nH]c2cc1C | -5.15%
N#Cc1ccccc1OCC(=O)Nc1ccc2c(c1)OCCCO2 | 3.08%
FC(F)(F)c1ccccc1N1CC1c1ccncc1 (stereo not drawn) | 13.3%
COC(=O)C1(C)NC(c2ccco2)C2C(=O)N(c3ccc(C)cc3)C(=O)C21 (stereo not drawn) | -22.5%

SMILES | hERG current change (%, negative = inhibition) at 10uM
COc1ccc(C(CNC(=O)c2cccc(NS(=O)(=O)c3ccc(C)c(F)c3)c2)N2CCOCC2)cc1 (stereo not drawn) | -9.43%
O=C(CNC(=O)c1cccs1)OCC(=O)c1ccccc1 | 8.55%
CC(Oc1ccc2c3c(c(=O)oc2c1)CCC3)C(=O)NC1CCN(Cc2ccccc2)CC1 (stereo not drawn) | -47.9%
COc1ccc(Cl)cc1NC(=S)N1CCC(c2ccc(C)cc2)C1 (stereo not drawn) | -1.95%
O=C1NC(=O)C(CCc2ccncc2)(Cc2ccc3c(c2)OCO3)C(=O)N1CCc1ccccc1 (stereo not drawn) | -32.5%
CCOC(=O)C1CCN(C(=O)COc2ccc([N+](=O)[O-])cc2)CC1 | -60.8%
Cc1ccc(C)c(OCc2cc(C(=O)N3CCOCC3)no2)c1 | -3.82%
COc1ccc(C)c2sc(N(CCCN(C)C)C(=O)c3ccc4c(c3)OCCO4)nc12.Cl | -75.6%
CN(C)S(=O)(=O)c1cc(C(=O)OCCn2cnc3c2c(=O)n(C)c(=O)n3C)ccc1Cl | -39.7%
COc1ccc(/C(O)=C2\C(=O)C(=O)N(CCN(C)C)C2c2cc(OC)c(OC)c(OC)c2)c(C)c1 (stereo not drawn) | 3.79%
CCc1cc(C(=O)N2CCCC(CNC(=O)c3ccc(-c4ccccc4)cc3)C2)no1 (stereo not drawn) | -58.1%
COc1ccccc1-n1c(=O)c2c3c(sc2n2c(SC(C)C)nnc12)CCC3 | -4.22%
Cc1c(C(=O)NCC2COc3ccccc3O2)oc2ccc(S(=O)(=O)N3CC(C)CC(C)C3)cc12 (stereo not drawn) | 12.4%
CCN(CC(=O)Nc1c(F)cccc1F)C(=O)CSc1ccccc1 | 8.37%
CCOc1ccc(NC(=O)CN(C)C(=O)C2CCN(c3ncnc4sc(C)c(C)c34)CC2)cc1OCC | -58.2%
Cc1ccc2nc3c(nc2c1C)C(O)=C3O | 6.68%
COc1ccc(NCc2ccsc2)cc1 | 2.52%
N#Cc1c(C(F)(F)F)cc(-c2ccc(Cl)c(Cl)c2)nc1SCCN1CCOCC1 | 6.62%
CN(C)S(=O)(=O)c1ccc(NC(=O)CCNC(=O)c2ccc([N+](=O)[O-])cc2)cc1 | -12.7%
CCOc1ccc(S(=O)(=O)N2CCN(S(=O)(=O)c3ccc(C(C)=O)cc3)CC2)cc1 | 0.493%
CCOc1ccc(N(CC(=O)NC2CCCCC2)C(=O)CCC(=O)Nc2ccccn2)cc1 | -23.3%
